Consider 15 molecules from PubChem BioAssay (NCATS).

Structures are written as SMILES. Values joined by “and” are separate entries in the source; they are usually repeats but may differ in a detail not shown here. Equal values may be shown once. Records with an inconclusive call do not appear. Active and inactive are the calls of the source. Unless noted, calls come from the whole dose curve.

A short description of experiment [1]: Cytotoxicity counterscreen for inhibitors of SARS-CoV-2 cell entry (AID 1645845). Note: nearly all actives have a fitted effect of over 50% in size. Put shortly: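 48 h compound treatment (after 1 h preincubation), HEK293-ACE2 cells, 37 C/5% CO2; ATP luminescence endpoint; normalized to cell wells and media blanks.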
On the technique in general: A counterscreen serves to expose hits that act by an unwanted route or on another target.

In another experiment the test system is CRL-7250. The experiment is described as follows: qHTS assay to identify novel small-molecules to repurpose for Merkel cell carcinoma treatment (AID 1296009; active = well fitted inhibition curve with a large enough effect; note: nearly all actives have a fitted effect of over 60% in size). Conditions: MCC and control cell lines, CellTiter-Glo viability, 72 h; series mostly up to 92 µM. The essentials: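 72 hr, 37 degree celsius; NPC 8-pt / MIPE 11-pt dose response; compound pinned in DMSO; CellTiter-Glo, 10 min RT, luminescence; normalized to no-cell and DMSO controls.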
For orientation: qHTS replaces the single test concentration by a dilution series.

A short description of experiment [2]: Primary qHTS for inhibitors of SARS-S pseudo-typed particle cell entry (AID 1479145). For activity change, negative = inhibition: % is set by controls: 0 for no effect and ±100 for the full control effect. Note: nearly all actives have a fitted effect of over 45% in size.
Experiment [3] can be described thus: Primary qHTS for Huh7 cytotoxicity: counterscreen for inhibitors of MERS-S pseudotyped particle cell entry (AID 1479147). As to conditions: outcome: dose series up to 57.1 µM unless noted.
Experiment [4] can be described thus: Primary qHTS for Vero E6 cytotoxicity: counterscreen for inhibitors of SARS-S pseudo-typed particle cell entry (AID 1479150). Conditions: outcome: dose series up to 57.1 µM unless noted.
A short description of experiment [5]: qHTS for Inhibitors of the Functional Ribonucleoprotein Complex (vRNP) of Lassa (LASV) Arenavirus: Viability assay - alamar blue signal for LASV Primary Screen (AID 1347083; calls by dose curve; tested in HEK293 reporter line; note: % is set by controls: 0 for no effect and ±100 for the full control effect; nearly all actives have a fitted effect of over 80% in size).
In experiment [6] the target is Nucleoprotein (Lymphocytic choriomeningitis virus (strain Armstrong)) (UniProt P09992). The experiment is described as follows: qHTS for Inhibitors of the Functional Ribonucleoprotein Complex (vRNP) of Lymphocytic Choriomeningitis Arenaviruses (LCMV): LCMV Primary Screen - GLuc reporter signal (AID 1347086). Note: potency is the fitted concentration of half-maximal effect; nearly all actives have a fitted effect of over 70% in size.
Experiment [7] can be described thus: Confirmatory qHTS for VERO E6 Cytotoxicity Assay: Counterscreen for SARS-CoV-2 CPE Assay (AID 1508605). Note: % is set by controls: 0 for no effect and ±100 for the full control effect; nearly all actives have a fitted effect of over 60% in size.
A short description of experiment [8]: Primary qHTS to identify inhibitors of SARS-CoV-2 cell entry (AID 1645846). Note: nearly all actives have a fitted effect of over 45% in size. Conditions: activity change, negative = inhibition: at 57.1 µM (top of the series) unless noted. Put shortly:
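HEK293-ACE2 (Expi293F, stable hACE2), 1500 cells/well, o/n 37C; cpd 23 nL pin, 1 h; MLV-PP w/ SARS-CoV-2-S (Wuhan-Hu-1, Δ19 C-term); 48 h 37C; Bright-Glo luminescence; normalized vs S-PP and bald PP.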

The nature of experiment [9]: Primary qHTS for inhibitors of MERS-S pseudo-typed particle cell entry (AID 1479149). For activity change, negative = inhibition: % is set by controls: 0 for no effect and ±100 for the full control effect. Note: nearly all actives have a fitted effect of over 60% in size.
Experiment [10] can be described thus: qHTS for Inhibitors of the Functional Ribonucleoprotein Complex (vRNP) of Lymphocytic Choriomeningitis Arenaviruses (LCMV): Viability assay - alamar blue signal for LCMV Primary Screen (AID 1347085; calls by dose curve; tested in HEK293 reporter line; note: nearly all actives have a fitted effect of over 80% in size; note: potency is the fitted concentration of half-maximal effect).
Experiment [11] in a line: Confirmatory qHTS for activators (rescue) of SARS-CoV-2 Cytopathic Effect (CPE) (AID 1508606). Note: 0% is about no effect; nearly all actives have a fitted effect of over 70% in size.

Nucleoprotein (Lymphocytic choriomeningitis virus (strain Armstrong)), sequence (P09992 whole entry, looked up): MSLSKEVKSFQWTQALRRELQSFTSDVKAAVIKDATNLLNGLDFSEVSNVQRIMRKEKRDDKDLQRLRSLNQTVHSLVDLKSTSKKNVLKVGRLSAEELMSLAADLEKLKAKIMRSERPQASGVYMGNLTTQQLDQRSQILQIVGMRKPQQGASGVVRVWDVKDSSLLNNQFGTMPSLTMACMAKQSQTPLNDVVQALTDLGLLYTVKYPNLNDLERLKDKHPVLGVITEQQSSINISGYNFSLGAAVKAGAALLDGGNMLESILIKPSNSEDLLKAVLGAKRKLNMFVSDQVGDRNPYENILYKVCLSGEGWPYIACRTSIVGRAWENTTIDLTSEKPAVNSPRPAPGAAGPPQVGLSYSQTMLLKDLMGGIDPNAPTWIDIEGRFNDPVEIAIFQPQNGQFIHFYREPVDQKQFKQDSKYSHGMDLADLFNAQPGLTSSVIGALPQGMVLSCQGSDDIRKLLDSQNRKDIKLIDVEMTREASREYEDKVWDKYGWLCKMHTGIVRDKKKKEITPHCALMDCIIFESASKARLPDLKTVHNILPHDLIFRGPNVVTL

As for `CCOC(=O)[C@H]1O[C@@H]1C(=O)N[C@@H](CC(C)C)C(=O)NCCC(C)C`, the Potency result (in experiment [1]; in the experiment on CRL-7250) was “inactive” in each case.
Regarding `CCc1c(Cl)c(O)c(Cl)c(O)c1C(=O)O[C@H]1[C@H](O)[C@H](OC)[C@H](OC/C2=C\C=C\C[C@H](O)/C(C)=C\[C@H](CC)[C@@H](O[C@@H]3OC(C)(C)[C@@H](OC(=O)C(C)C)[C@H](O)[C@@H]3O)/C(C)=C/C(C)=C/C[C@@H]([C@@H](C)O)OC2=O)O[C@@H]1C`, the Potency entry (in experiment [2]; in the experiment with CRL-7250) was “inactive” each time. The molecule was called inactive in experiment [3] and in [4].
Take `CC=CCC(C)C(O)C1C(=O)NC(CC)C(=O)N(C)CC(=O)N(C)C(CC(C)C)C(=O)NC(C(C)C)C(=O)N(C)C(CC(C)C)C(=O)NC(C)C(=O)NC(C)C(=O)N(C)C(CC(C)C)C(=O)N(C)C(CC(C)C)C(=O)N(C)C(C(C)C)C(=O)N1C` (stereo not given): the Potency result (in experiment [5]; in the experiment on CRL-7250) was “inactive” in each case. In [6], the Potency is 13.7 µM (active).
For `CN1CC[C@@H](c2c(O)cc(O)c3c(=O)cc(-c4ccc(C(F)(F)F)cc4Cl)oc23)[C@@H]1CO`, the Potency result (in [7]; with CRL-7250) was “inactive” each time. Besides, the activity change, negative = inhibition in experiment [8] was -12.4%.
As for `Cc1onc(-c2ccccc2)c1C(=O)N[C@@H]1C(=O)N2[C@@H]1SC(C)(C)[C@@H]2C(=O)O`, the Potency entry (in [2]; in [9]; in [1]; in the experiment with CRL-7250) was “inactive” in each case. The call in [3] and in [4] was inactive. In addition, the activity change, negative = inhibition in experiment [8] was -25.7%.
As to `O=c1[nH]c2ccccc2n1CCN1CCN(c2cccc(C(F)(F)F)c2)CC1`, the result in experiment [3] and in experiment [4] was inactive. The Potency entry (in [1]; with CRL-7250) was “inactive” in each case.
Consider `CC(=O)OC(C)(C)/C=C/C(=O)[C@](C)(O)[C@H]1C(O)C[C@@]2(C)[C@@H]3CC=C4[C@@H](C=C(O[C@@H]5O[C@H](CO)[C@@H](O)[C@H](O)[C@H]5O)C(=O)C4(C)C)[C@]3(C)C(=O)C[C@]12C` (stereo not given in full), for which the Potency entry (in experiment [2]; in [9]; in experiment [1]; with CRL-7250) was “inactive” in each case. In addition, the outcome in experiment [3] and in experiment [4] was “inactive [at 15.3 µM]” each time.
`C[C@H](O)[C@H](O)[C@H]1CNc2nc(N)[nH]c(=O)c2N1`: the call in experiment [3] and in experiment [4] was inactive. Further, the Potency entry (in experiment [9]; in experiment [1]; in the experiment with CRL-7250) was “inactive” in each case. The activity change, negative = inhibition in experiment [8] is -28%.
For `c1cc(OCCN2CCCCC2)cc(-c2n[nH]c3ccc(-c4ncn[nH]4)cc23)c1`, the Potency entry (in experiment [10]; in the experiment with CRL-7250) was “inactive” each time.
In the case of `CCC(=O)NS(=O)(=O)c1ccc(-c2c(-c3ccccc3)noc2C)cc1`, the Potency entry (in [2]; in [9]; in experiment [1]; in the experiment with CRL-7250) was “inactive” each time. In addition, the outcome in experiment [3] and in experiment [4] was inactive. Also, in experiment [8], the activity change, negative = inhibition is -22.2% and -23.1%.
Regarding `O=C([C@@H](Cc1cccc(C(F)(F)F)c1)NS(=O)(=O)c1cc(F)c2c(c1)CCNC2)N1CCCC1`, the Potency result (in [1]; in the experiment with CRL-7250) was “inactive” throughout.
With `CN(C)CCOc1cc(-c2cn[nH]c2)ccc1NC(=O)C1COc2ccccc2O1` (stereo not given), in [10], the Potency was 27.3 µM (active). Besides, the Potency result (in experiment [1]; with CRL-7250) was “inactive” each time. For the same molecule, the activity change, negative = inhibition in experiment [8] was -42.9%.
As for `O=C(Nc1ccccc1)Nc1ccc(-c2ccc(C(=O)[C@H]3CCC[C@H]3C(=O)O)cc2)cc1`, the Potency entry (in experiment [10]; in the experiment on CRL-7250) was “inactive” each time.
In the case of `CCc1cccc(CC)c1-n1c(C=C(C)C)c(C(=O)N2CCNCC2)cc(-c2nc(-c3ccc(C(F)(F)F)cc3)cs2)c1=O`, the Potency result (in experiment [7]; in [11]; in the experiment on CRL-7250) was “inactive” each time.
For `C[C@]12CC[C@@H]3c4ccc(OC(=O)c5ccccc5)cc4CC[C@H]3[C@@H]1CC[C@@H]2O`, the Potency result (in [2]; in experiment [1]; in the experiment on CRL-7250) was “inactive” in each case. For the same molecule, the molecule was called inactive in [3] and in experiment [4].
